Measurements reported in PubChem BioAssay (NCI).
About 83,000 compounds went through this panel and 20% of them were active in at least one assay; those are over-represented in the sample as a whole.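 Activity criterion: percent growth below 10, measured after cells in 96-well plates were exposed to a single compound concentration for 48 hours.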 Active and inactive are the calls of the source.

Columns and labels:
Experiment in all cases: NCI-60 one-dose screen, 48 h (100 = growth as untreated, 0 = no growth, -100 = all killed)
Conditions in all cases: 10 µM
HCT-15 colon = tested on: HCT-15 colon
HT29 colon = tested on: HT29 colon
SNB-75 CNS = tested on: SNB-75 CNS
SNB-19 CNS = tested on: SNB-19 CNS
U251 CNS = tested on: U251 CNS
PC-3 prostate = tested on: PC-3 prostate
SK-MEL-5 melanoma = tested on: SK-MEL-5 melanoma
UACC-62 melanoma = tested on: UACC-62 melanoma
LOX IMVI melanoma = tested on: LOX IMVI melanoma
SK-MEL-28 melanoma = tested on: SK-MEL-28 melanoma

Measured: growth

CN(C)c1ccc(/C=C/c2nc3ccccc3c(=O)n2CC(=O)Nc2ccc(Cl)cc2)cc1
active: LOX IMVI melanoma 9.3%
inactive: HCT-15 colon 42.2% | HT29 colon 31.9% | SNB-75 CNS 64% | SNB-19 CNS 34.8% | U251 CNS 39.7% | PC-3 prostate 30.2% | SK-MEL-5 melanoma 55.7% | UACC-62 melanoma 70.6% | SK-MEL-28 melanoma 66%

Cc1ccc(-c2cc(-c3cc4ccccc4nc3Cl)[nH]c(=O)n2)cc1
inactive: PC-3 prostate 20.7% | SK-MEL-5 melanoma 18.1% | UACC-62 melanoma 19.3% | SK-MEL-28 melanoma 43.3%
active: HCT-15 colon -39.8% | HT29 colon -15.9% | SNB-75 CNS -17.2% | SNB-19 CNS 3.61% | U251 CNS -23.5% | LOX IMVI melanoma -82.4%

CC1(C)CC[C@]2(C(=O)O)CC[C@]3(C)C(=CC[C@@H]4[C@@]5(C)C/C(=C/c6ccncc6)[C@H](O)C(C)(C)[C@@H]5CC[C@]43C)[C@@H]2C1
inactive: HCT-15 colon 15.7% | HT29 colon 35.3% | SNB-75 CNS 35.5% | SNB-19 CNS 41.8% | U251 CNS 28.9% | PC-3 prostate 28.2% | UACC-62 melanoma 52.6% | LOX IMVI melanoma 28.7% | SK-MEL-28 melanoma 46.3%
active: SK-MEL-5 melanoma -23.2%

CCN1CCN(c2ccc(NC(=O)Nc3ccc(-c4cc(C(=O)NC(C)C)c5ncccc5n4)cc3)cc2C(F)(F)F)CC1
active: HCT-15 colon -93.5% | HT29 colon -82.3% | SNB-75 CNS -94.3% | SNB-19 CNS -81.7% | U251 CNS -89.5% | PC-3 prostate -55.3% | SK-MEL-5 melanoma -100% | UACC-62 melanoma -93.3% | LOX IMVI melanoma -100% | SK-MEL-28 melanoma -98.9%

CN1C(=O)/C(=C/c2ccc3ncsc3c2)NC1=NC12CC3CC(CC(O)(C3)C1)C2
active: HCT-15 colon -7.12% | HT29 colon 3.87% | SK-MEL-5 melanoma -90.7% | UACC-62 melanoma -7.72% | LOX IMVI melanoma -52.8% | SK-MEL-28 melanoma -18.4%
inactive: SNB-75 CNS 25.9% | SNB-19 CNS 16.3% | U251 CNS 16.4% | PC-3 prostate 16.8%

C=CC(=O)Nc1ccc(C(=O)/C=C/c2ccc(N(C)CCF)cc2)c(O)c1
active: HCT-15 colon -52% | HT29 colon -61.4% | SNB-75 CNS -8.38% | SNB-19 CNS -15.6% | U251 CNS -94.7% | PC-3 prostate 6.54% | SK-MEL-5 melanoma -90.7% | UACC-62 melanoma -42.6% | LOX IMVI melanoma -81% | SK-MEL-28 melanoma -77.8%

COc1cccc2nc(Nc3ccc(F)c(NC(=O)c4ccc(CN5CCN(C)CC5)c(C(F)(F)F)c4)c3)ccc12
active: HCT-15 colon -83% | HT29 colon -30.2% | SNB-75 CNS -3.82% | SNB-19 CNS -49.2% | U251 CNS -42.7% | PC-3 prostate -8.36% | SK-MEL-5 melanoma -94.9% | UACC-62 melanoma -82.1% | LOX IMVI melanoma -100% | SK-MEL-28 melanoma -84%

O=C1Nc2ccc(Cl)cc2/C1=C/c1ccc(OCc2ccc(Br)cc2F)cc1
active: U251 CNS -5.75% | LOX IMVI melanoma 7.62%
inactive: HCT-15 colon 45.7% | HT29 colon 40.5% | SNB-75 CNS 18.3% | SNB-19 CNS 23% | PC-3 prostate 41.4% | SK-MEL-5 melanoma 32.6% | UACC-62 melanoma 32.5% | SK-MEL-28 melanoma 63.7%

C#CCNC(=O)[C@]12CCC(C)(C)C[C@H]1C1=CC[C@@H]3[C@@](C)(CCC#N)[C@H](C(=C)C)CC[C@@]3(C)[C@]1(C)CC2
inactive: HCT-15 colon 33.2% | HT29 colon 48.9% | SNB-75 CNS 82.5% | SNB-19 CNS 64.3% | U251 CNS 54.6% | PC-3 prostate 26.3% | SK-MEL-5 melanoma 42.7% | UACC-62 melanoma 52.1% | SK-MEL-28 melanoma 74.6%
active: LOX IMVI melanoma -53.1%

CC(=O)c1ccc(Nc2nc(SC(C)C)nc(-c3ccccc3)c2C#N)cc1
active: SNB-19 CNS -20% | LOX IMVI melanoma 0.768%
inactive: HCT-15 colon 48.7% | HT29 colon 48.1% | SNB-75 CNS 42.3% | U251 CNS 10.2% | PC-3 prostate 71.9% | SK-MEL-5 melanoma 38.1% | UACC-62 melanoma 77.9% | SK-MEL-28 melanoma 31.3%

O=C1Nc2cc(Cl)ccc2/C1=C/c1ccc(OCc2ccc(Br)cc2F)cc1
active: HCT-15 colon -31.8% | HT29 colon 5.82% | SNB-75 CNS -12.2% | SNB-19 CNS -45.4% | U251 CNS -94.6% | PC-3 prostate -42.3% | SK-MEL-5 melanoma -66.7% | UACC-62 melanoma -75.2% | LOX IMVI melanoma -94.5% | SK-MEL-28 melanoma -60.7%

COc1ccc2nc(Cl)c(-c3cc(-c4ccccc4)nc(=O)[nH]3)cc2c1
active: HCT-15 colon 0.676% | LOX IMVI melanoma -46.4%
inactive: HT29 colon 32.2% | SNB-75 CNS 70.1% | SNB-19 CNS 31.5% | U251 CNS 12.6% | PC-3 prostate 48.8% | SK-MEL-5 melanoma 74.2% | UACC-62 melanoma 66.8% | SK-MEL-28 melanoma 97.7%

C=C(C)[C@@H]1CC[C@]2(C(=O)OC)CC[C@]3(C)[C@H](CC[C@@H]4[C@@]5(C)CC[C@H](N)C(C)(C)[C@@H]5CC[C@]43C)[C@@H]12
active: HCT-15 colon -97.2% | HT29 colon -70.6% | SNB-75 CNS -91.5% | SNB-19 CNS -99.3% | U251 CNS -85.4% | PC-3 prostate -28.2% | SK-MEL-5 melanoma -54.9% | UACC-62 melanoma -97.9% | LOX IMVI melanoma -98.4% | SK-MEL-28 melanoma -100%

Cc1ccc2nc(-c3ccc(-c4nnc(SCC(=O)Nc5ccc(Cl)cc5)o4)cc3)[nH]c2c1
inactive: HCT-15 colon 21.9% | HT29 colon 31.2% | SNB-75 CNS 101% | SNB-19 CNS 26.7% | PC-3 prostate 14% | SK-MEL-5 melanoma 83.9% | UACC-62 melanoma 56.3% | SK-MEL-28 melanoma 39.7%
active: U251 CNS -21% | LOX IMVI melanoma -45.6%

O=C(CNc1nc(-c2ccccc2)cs1)Nc1cccc([N+](=O)[O-])c1
active: HCT-15 colon -79.4% | HT29 colon -61.6% | SNB-75 CNS -36.5% | SNB-19 CNS -88.1% | U251 CNS -62.6% | PC-3 prostate -18.5% | SK-MEL-5 melanoma -100% | UACC-62 melanoma -84% | LOX IMVI melanoma -100% | SK-MEL-28 melanoma -84.9%

CC(C)NC(=O)c1cc(-c2ccc(NC(=O)Nc3ccc(N4CCN(C)CC4)c(C(F)(F)F)c3)cc2)nc2cccnc12
active: HCT-15 colon -89.6% | HT29 colon -86.6% | SNB-75 CNS -96.2% | SNB-19 CNS -93.2% | U251 CNS -86.2% | PC-3 prostate -72.9% | SK-MEL-5 melanoma -100% | UACC-62 melanoma -97.1% | LOX IMVI melanoma -99.2% | SK-MEL-28 melanoma -99.3%

COc1cc(Cn2c(C(F)(F)F)cc3c(Cl)ncnc32)ccn1
inactive: HT29 colon 69.7% | U251 CNS 12.7% | PC-3 prostate 29.3% | SK-MEL-28 melanoma 27.9%
active: HCT-15 colon -48.3% | SNB-75 CNS -60.9% | SNB-19 CNS -8.63% | SK-MEL-5 melanoma -20.4% | UACC-62 melanoma 0.529% | LOX IMVI melanoma -100%

CCOC(=O)C(Cc1ccccc1)N1C(=O)/C(=C/N2N=C(c3ccc(OC)cc3)CC2c2ccc3ccccc3c2)SC1=S (stereo not given)
inactive: SNB-75 CNS 40.6% | SNB-19 CNS 14.9% | PC-3 prostate 18.9%
active: HCT-15 colon -67.4% | HT29 colon -2.97% | U251 CNS -26.8% | SK-MEL-5 melanoma -98.2% | UACC-62 melanoma -76.7% | LOX IMVI melanoma -100% | SK-MEL-28 melanoma 9.31%

COc1ccc(NC(=O)CSc2nnc(-c3ccc4nc(-c5ccc(Cl)cc5)[nH]c4c3)o2)cc1
active: U251 CNS -15.3% | UACC-62 melanoma 7.61%
inactive: HCT-15 colon 29.9% | HT29 colon 34.6% | SNB-75 CNS 112% | SNB-19 CNS 33.7% | PC-3 prostate 51.9% | SK-MEL-5 melanoma 16.1% | LOX IMVI melanoma 16.6% | SK-MEL-28 melanoma 10.1%

Cc1cccc2cc(-c3cc(-c4ccccc4)nc(=S)[nH]3)c(Cl)nc12
inactive: HCT-15 colon 53.2% | HT29 colon 86.5% | SNB-75 CNS 103% | SNB-19 CNS 82.2% | U251 CNS 99.1% | PC-3 prostate 72.5% | SK-MEL-5 melanoma 23.6% | UACC-62 melanoma 37.5% | LOX IMVI melanoma 66.9% | SK-MEL-28 melanoma 59.8%

Cc1cc(C)nc(NS(=O)(=O)c2ccc(N/C(N)=N/c3nccc(-c4cccs4)n3)cc2)n1
inactive: HCT-15 colon 97.4% | HT29 colon 108% | SNB-75 CNS 78.6% | SNB-19 CNS 100% | U251 CNS 102% | PC-3 prostate 86.6% | SK-MEL-5 melanoma 96.2% | UACC-62 melanoma 96.3% | LOX IMVI melanoma 77.8% | SK-MEL-28 melanoma 106%

O=C(CSc1nnc(-c2c[nH]c3ccccc23)n1-c1ccccc1)Nc1ccc(C(=O)/C=C/c2ccc(Cl)cc2)cc1
inactive: HCT-15 colon 59.3% | HT29 colon 86.4% | SNB-75 CNS 80% | SNB-19 CNS 73.1% | U251 CNS 73.9% | PC-3 prostate 58.9% | SK-MEL-5 melanoma 83.3% | UACC-62 melanoma 62.8% | LOX IMVI melanoma 67.6% | SK-MEL-28 melanoma 84.1%

O=C(Nc1cccc(-c2cn(-c3ccc4oc(=O)ccc4c3)nn2)c1)Nc1cc(C(F)(F)F)cc(C(F)(F)F)c1
inactive: HCT-15 colon 19% | HT29 colon 44.9% | SNB-75 CNS 17.8% | SNB-19 CNS 27.4% | U251 CNS 13.4% | PC-3 prostate 27.7% | UACC-62 melanoma 11.3% | LOX IMVI melanoma 17.2% | SK-MEL-28 melanoma 22.5%
active: SK-MEL-5 melanoma 2.67%

CN1CCN(Cc2ccc(C(=O)Nc3cccc(Nc4ccc5cc(O)ccc5n4)c3)cc2C(F)(F)F)CC1
active: HCT-15 colon -81% | HT29 colon -49.4% | SNB-75 CNS -11.4% | SNB-19 CNS -54% | U251 CNS -65% | PC-3 prostate -22.9% | SK-MEL-5 melanoma -99.7% | UACC-62 melanoma -90.1% | LOX IMVI melanoma -93.5% | SK-MEL-28 melanoma -91.9%

O=C(Cc1ccc2c(c1)CN(C1CCC(=O)NC1=O)C2=O)NCc1cccc2ccccc12 (stereo not given)
active: HCT-15 colon -30.1% | HT29 colon 3.65% | SNB-75 CNS -33.1% | SNB-19 CNS -11.9% | PC-3 prostate 6.97% | SK-MEL-5 melanoma -93.8% | UACC-62 melanoma 4.05% | LOX IMVI melanoma -48.3% | SK-MEL-28 melanoma -10.6%
inactive: U251 CNS 17.2%

CC[C@@]1(O)C(=O)OCc2c1cc1n(c2=O)Cc2c-1nc1cc(F)c(C)c3c1c2[C@@H](N)CC3
active: HCT-15 colon 5.44% | HT29 colon -11.1% | SNB-75 CNS -26.1% | SNB-19 CNS 1.87% | U251 CNS -42.1% | SK-MEL-5 melanoma -78.4% | UACC-62 melanoma -78.1% | LOX IMVI melanoma -74.2% | SK-MEL-28 melanoma -15.7%
inactive: PC-3 prostate 22.5%
